According to PubChem BioAssay:

biological target: Torsin-1A-interacting protein 1 (Homo sapiens) (UniProt Q5JTV8); test: compound microarray binding of lysate hLAP1 – cell lysate, small-molecule microarray, COS7 lysate, 635/667 nm fluorescence, primary screen (AID 1116); settings: 635 nm fluorescence, higher = more signal
Sequence (Q5JTV8 whole entry, looked up): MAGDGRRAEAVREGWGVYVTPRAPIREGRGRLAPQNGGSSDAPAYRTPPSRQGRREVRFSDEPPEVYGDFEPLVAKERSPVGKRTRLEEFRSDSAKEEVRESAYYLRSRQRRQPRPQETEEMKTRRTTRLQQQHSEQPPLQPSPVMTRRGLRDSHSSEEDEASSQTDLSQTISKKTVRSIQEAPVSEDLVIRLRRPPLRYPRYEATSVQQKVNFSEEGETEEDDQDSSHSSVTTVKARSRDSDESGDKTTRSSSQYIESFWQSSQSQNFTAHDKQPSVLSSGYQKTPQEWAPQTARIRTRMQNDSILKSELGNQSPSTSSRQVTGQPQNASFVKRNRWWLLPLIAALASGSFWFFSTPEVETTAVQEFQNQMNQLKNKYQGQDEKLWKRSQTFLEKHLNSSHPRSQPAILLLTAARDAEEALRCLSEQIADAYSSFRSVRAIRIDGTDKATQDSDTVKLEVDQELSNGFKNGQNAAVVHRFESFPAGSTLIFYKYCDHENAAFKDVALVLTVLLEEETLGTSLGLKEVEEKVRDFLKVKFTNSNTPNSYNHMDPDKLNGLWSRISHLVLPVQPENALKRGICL

Row | Compound | composite z-score
1 | O=C1C2C=CC(C(O)Cc3ccccc3)N(Nc3ccc([N+](=O)[O-])cc3)C2C(=O)N1c1ccccc1 (stereo unspecified) | 0.937
2 | CC(C)C[C@@H]1NC(=O)[C@H](CC(C)C)NC(=O)[C@@]23C(=O)N[C@@H](Cc4ccccc4)C2[C@H](C)[C@@]2(C)O[C@H]2C3/C=C/CC/C=C/CNC1=O (stereo partly specified) | 0.292
3 | COC(=O)[C@@]1(Cc2ccccc2CN=[N+]=[N-])N=C(c2ccc(OCCCO)cc2)O[C@H]1c1ccccc1N=[N+]=[N-] | 0.0753
4 | CCOC(=O)C[C@H]1[C@H](OC(=O)Cc2ccc3c(c2)OCO3)[C@@H](NC(=O)c2ccc3ccccc3c2)c2cc(OCCCO)ccc2N1C(=O)Cc1ccc(OC)cc1 | 0.941
5 | C[N+](C)(C)CCCCNC(=O)[C@H]1C[C@H]2C(=O)NCC(=O)N2[C@H]1c1cccc(OCCO)c1 | 0.724
6 | C=C(/C(=C/C[C@@H](OC(=O)c1ccncc1)c1ccc(CO)o1)c1cnc2ccccc2c1)C(C)C | 1.36
7 | CCCNC(=O)[C@@]1(Sc2ccc(C)cc2)CC(=O)N(Cc2ccccc2Cl)[C@@H]1c1ccc(CO)cc1 | 0.574
8 | COC(=O)Cn1c(C(=O)N2CCCC2)cc2c1C[C@H]1CN(C(=O)c3ccccc3)[C@@](Cc3ccccc3)(C(=O)OC)[C@@H]21 | 0.261
9 | NC(=O)NCC#Cc1ccc2c(c1)[C@]1(C(=O)N2)[C@H](C(=O)N2CCCCCCC2)[C@H]2C(=O)O[C@H](c3ccccc3)[C@H](c3ccccc3)N2[C@@H]1c1ccccc1OCCO | 5.01
10 | Cc1ccc(S[C@]2(C(=O)NCCCN(C)C)CC(=O)N(C3CCCCC3)[C@@H]2c2ccc(CO)cc2I)cc1 | 0.123
11 | CCN1C(C)=C(C(=O)OC)[C@@H](c2ccccc2)N2C(=O)[C@@]3(C(=O)OC)O[C@@]12[C@@H]1C(=O)N(C)C(=O)[C@@H]13 | 0.426
12 | CO[C@H]1COC(=O)[C@H](C)NC(=O)CC=C[C@@H](C)[C@H](NS(=O)(=O)c2ccc(C)cc2)COC(=O)CC=C[C@@H]1C | 0.368
13 | Cc1ccc(S(=O)(=O)N[C@H]2COC(=O)CC=C[C@H](C)COC(=O)N[C@@H](C)C(=O)CC=C[C@@H]2C)cc1 | 0.0478
14 | CN1C2C=C(c3ccc(CO)cc3)C(C3C(=O)N(C(N)=O)C(=O)C32)C1c1cccs1 (stereo unspecified) | 1.24
15 | CCCC=C(CCC)[C@@H](NS(=O)(=O)c1ccc(C(F)(F)F)cc1)c1ccc(-c2ccccc2)cc1 | 0.0541
16 | CO[C@H]1COC(=O)[C@@H](C)NC(=O)CC=C[C@@H](C)[C@H](OC)COC(=O)CC=C[C@@H]1C | -0.0099
17 | C=CCC(OC(C)=O)[C@@H]1[C@@H](N(Cc2cc3ccccc3o2)C(=O)Cc2ccc(F)cc2)c2cc(OCCCO)ccc2N1C(=O)c1ccc(-c2ccccc2)cc1 (stereo partly specified) | -0.467
18 | Cc1ccc(N2C(=O)c3ccccc3[C@@H](C(=O)NCc3ccccc3)[C@@H]2c2ccc(CO)cc2)nc1 | 0.776

Row | Compound | composite z-score
19 | CCCC[C@@H]1C[C@H]1[C@@H](NC(=O)c1ccccc1)c1ccccc1C(F)(F)F | 1.06
20 | CN1C(=O)C2C=CC(C(O)c3ccc(N(C)C)cc3)N(Nc3ccc([N+](=O)[O-])cc3[N+](=O)[O-])C2C1=O (stereo unspecified) | 1
21 | O=C1C2C=CC(C(O)C#Cc3ccccc3)N(Nc3ccccc3)C2C(=O)N1c1ccccc1 (stereo unspecified) | 0.945
22 | Cc1ccc(S[C@]2(C(=O)NCCN3CCOCC3)CC(=O)N(C3Cc4ccccc4C3)[C@@H]2c2ccc(CO)cc2I)cc1 | 0.0697
23 | O=C1O[C@@H](c2ccccc2)[C@@H](c2ccccc2)N2[C@@H](c3ccc(O)cc3)[C@]3(C(=O)Nc4ccccc43)[C@@H](C(=O)N3CCN(c4ncccn4)CC3)[C@H]12 | 0.0398
24 | C=CC[C@]1(C(=O)NCC(O)CO)N=C(c2ccc(OCCCO)cc2)O[C@H]1c1ccccc1 (stereo partly specified) | 3.97
25 | CC[C@@H]1C=C(C(=O)O)[C@H](c2ccccc2)N1S(=O)(=O)c1ccc([N+](=O)[O-])cc1 | 1.41
26 | CN1CCC(CCCO)=CC1C1CC1 (stereo unspecified) | -0.434
27 | C=CC[C@]1(C(=O)N2CCCCC2)N=C(c2ccc(OCCCO)cc2)O[C@H]1c1ccccc1N=[N+]=[N-] | 1.85
28 | COc1cccc([C@@H]2[C@@H](C)CC[C@H]3C(=O)N4[C@H](c5cccc(OC)c5)[C@@H](C)CC[C@H]4C(=O)N23)c1 | 0.37
29 | COCCOC(=O)N1C(=O)[C@@]2(c3cc(C#CC4=CCCCC4)ccc31)[C@H](c1ccc(O)cc1)N1[C@H](c3ccccc3)[C@H](c3ccccc3)OC(=O)[C@H]1[C@@H]2C(=O)N1CCCCCCC1 | 0.691
30 | C=CCC(OC(C)=O)[C@@H]1[C@@H](N(Cc2cccc3ccccc23)C(=O)c2ccc(C)cc2)c2cc(OCCCO)ccc2N1C(=O)c1ccc(-c2ccccc2)cc1 (stereo partly specified) | -0.144
31 | C=CCN1C(=O)[C@]2(O[C@H](CCn3cc(CCO)nn3)[C@@H]([Si](C)(C)c3ccc(OC)cc3)[C@@H]2C)c2cc(NC(=O)c3ccc(OC)cc3)ccc21 | 0.573
32 | CC(=O)NCCCC[C@@H]1NC(=O)[C@@H]2C[C@H](C(=O)NCCCCCCN(C)C)[C@H](c3ccc(O)cc3)N2C1=O | 1.84
33 | CO[C@@H]1COC(=O)[C@H](COCc2ccccc2)NC(=O)CC=C[C@@H](C)[C@H](OC)COC(=O)[C@H](COCc2ccccc2)NC(=O)CC=C[C@H]1C | -0.217
34 | COCCOC(=O)N1C(=O)[C@@]2(c3ccccc31)[C@H](C(=O)N1CCc3cc(OC)c(OC)cc3C1)[C@H]1C(=O)O[C@H](c3ccccc3)[C@H](c3ccccc3)N1[C@@H]2c1ccccc1OCCO | 0.987
35 | C=C(CCCC)/C(=C/C[C@@H](OC(=O)c1ccncc1)c1cccc(OCCO)c1)c1cc(C(=O)OC)ccc1OC | 0.344
36 | C#CCCCON=C1C[C@@H](O)[C@@H](O)[C@@H]2[C@@H]3C(=O)N(Cc4ccc5c(c4)OCO5)C(=O)[C@@H]3CC[C@@H]12 | -0.0849
